93 molecules from ChEMBL document CHEMBL3988442, “University of Dundee, Small-Polar-MMV Screening Library” (2021) can be followed below.

Out of some 48,000 compounds screened, about 13,000 (27%) showed an effect of 50% or more. The list shows a part of the results.

This assay deals with Wolbachia pipientis. As to the kind of experiment: Anti-Wolbachia Cell-Based Screen. Format: functional. On the set-up: scale not given: in the data most compounds retested in dose-response had high values. Particulars: 5 µM.
Consider `N#Cc1cccc(CN2C[C@@H]3CN(c4ncccn4)C[C@@H]3C2)c1.O=C(O)C(F)(F)F`, for which the “Percent Effect” value was found to be 114.7%. For the molecule `Cl.FC(F)(F)c1nc(C2CCCNC2)no1` (stereo not drawn), the “Percent Effect” value is on record as 113.6%.

As to `Cc1cc(CN2C[C@@H]3COC[C@]3(CNC(=O)N(C)C)C2)no1.O=C(O)C(F)(F)F`, the “Percent Effect” value was -12.05%. In the case of `Fc1cccc(CN2CCC3(CCN3c3ncccn3)C2)c1.O=C(O)C(F)(F)F` (stereo not drawn) it was 74.85%; in that of `O=C(O)C(F)(F)F.O=C(O)C(F)(F)F.O=C1CC2(CCN(Cc3cccnc3)C2)CN1c1cccc(F)c1` (stereo not drawn), 15.74%. Consider `O=C(N1CCCO1)[C@@]12CCO[C@@H]1CCN(Cc1cccnc1)C2.O=C(O)C(F)(F)F.O=C(O)C(F)(F)F`, for which the “Percent Effect” value is reported as 92.31%. As for `O=C(C1CCCC1)N1CCO[C@@H]2CNC[C@@H]21`, the figure is -1.725%; as for `COc1cccc(CC(C)NC(=O)NCc2ccn(C)c2)c1` (stereo not drawn), -0.6382%; as for `Cc1cccc(C(=O)N2C[C@@H]3OCCN(C(C)C)[C@@H]3C2)n1`, -13.51%. Consider `CNc1ncccc1C(=O)N1CCN(C)C2(CCN(C)CC2)C1`, for which the “Percent Effect” value is given as -3.315%.

For the molecule `CN1CCCC(c2n[nH]c3ncccc23)C1` (stereo not drawn), the “Percent Effect” value is reported as -5.321%. In the case of `CC(C)CNC(=O)N1C[C@H]2CCN[C@H]2C1` it was -21.84%. As for `COc1ccc(CN2C[C@H]3CCC[C@@H](CN(C)C)[C@H]3C2)cn1.O=C(O)C(F)(F)F.O=C(O)C(F)(F)F`, the figure is 10.6%. As for `Clc1ccccc1CNC(Cn1cncn1)c1ccccc1` (stereo not drawn), the figure is -5.969%; as for `O=C(N[C@H]1COC[C@@H]1N1CCCC1)c1csc(-c2cccs2)n1`, 103.2%.

On to `COCC(C)NC(=O)c1cn(C(C)(C)C)c2ncccc12` (stereo not drawn), for which the “Percent Effect” value is on record as 0.2413%. As for `O=C(c1cn(Cc2ccccc2)c2ncccc12)N1CCOCC1`, the figure is 115.6%; as for `Cl.Cl.c1cnc(NCc2cncc3c2CCN(CC2CC2)C3)nc1`, 93.82%; as for `Cc1cccc(CN2CCC3(CCN(c4cccnc4)C3=O)C2)n1.O=C(O)C(F)(F)F.O=C(O)C(F)(F)F` (stereo not drawn), -4.819%. In the case of `CN1CCN(Cc2ccoc2)Cc2cccnc21` it was -15.03%; in that of `CC(C)CNC(=O)N1C[C@@H]2CCCN[C@@H]2C1`, -10.44%.

On to `CCOCCN1C[C@@H]2CCCO[C@@H]2[C@H](NC(=O)c2cnoc2C)C1.O=C(O)C(F)(F)F`, for which the “Percent Effect” value was determined as 102.3%.

On to `Cc1cc(CN2CC[C@H]3OCC[C@@]3(C(=O)NC(C)C)C2)no1.O=C(O)C(F)(F)F`, for which the “Percent Effect” value is 2.849%. In the case of `COCCN1CCN(c2cccc(C)n2)Cc2ccc(C)nc21.O=C(O)C(F)(F)F.O=C(O)C(F)(F)F` it was 115.7%; in that of `CN(C)C(=O)CN1CCN(c2ncccn2)[C@@H]2CS(=O)(=O)C[C@@H]21`, -3.142%; in that of `CN1C(=O)C2(CCN(Cc3cccnc3)CC2)c2cccc(F)c21.Cl`, 9.194%. As for `COC(=O)C(CO)NC(=O)c1cn(Cc2ccccc2F)nn1` (stereo not drawn), the figure is -17.52%.

Turning to `CC(C)N1CCO[C@H]2CN(Cc3cc[nH]n3)C[C@H]21.O=C(O)C(F)(F)F.O=C(O)C(F)(F)F`, the “Percent Effect” value stood at 92.97%. For the molecule `CC(=O)N1CCN([C@@H]2CN(C(=O)Cc3ccccc3C)C[C@H]2O)CC1`, the “Percent Effect” value worked out at 157.7%. In the case of `CCc1noc(CC)c1CC(=O)N1CCCC(N2CCCCC2)C1` (stereo not drawn) it was -13.04%.

Regarding `Cc1nn(C)c2ncc(S(=O)(=O)N3CCCN4CCCC4C3)cc12` (stereo not drawn), the “Percent Effect” value is -8.04%. In the case of `CCc1cc(N2CCNCC2)n2nc(C)c(C)c2n1` it was -8.161%.

`CCCN1CCN(Cc2nccn2CC)C(C)C1` (stereo not drawn): the “Percent Effect” value was -20.72%. Consider `Cc1cccc(CN2C[C@@H]3CCCO[C@@H]3[C@H](NS(C)(=O)=O)C2)n1`, for which the “Percent Effect” value is 6.966%. On to `Cc1nc(O)cc(CN2CC=C(c3cnn(C(C)(C)C)c3)CC2)n1`, for which the “Percent Effect” value was 6.105%. In the case of `CC(C)C(NC(=O)c1ccccc1F)C(=O)N1CCC2(CC1)OCCO2` (stereo not drawn) it was -11.28%. Take `Cc1oc(-c2ccco2)nc1CC(=O)N1CCN(C2CCC2)CC1`: the “Percent Effect” value is on record as 0.04228%. Regarding `CC(=O)NC(C)C(=O)NCc1ccc(N2CCNC(=O)C2)cc1` (stereo not drawn), the “Percent Effect” value is 100.5%. In the case of `CN1C(=O)C2(CCNCC2)c2cc(F)ccc21.Cl` it was -10.96%; in that of `CC(=O)N1CC2(CCNCC2)c2cc(C)ccc21`, -30.16%. As for `O=C(c1ccccc1)N1CCO[C@@H]2CNC[C@@H]21`, the figure is 106.9%; as for `Cl.Cl.O=C1NC2(CCNCC2)CC1c1ccncc1` (stereo not drawn), -8.002%; as for `COc1ccc(CCN)cc1-c1ccc(C(N)=O)cc1`, -8.06%. With `CN(C)C(=O)CN1CC[C@@H]2O[C@@H](COCc3cccnc3)CC[C@@H]21.O=C(O)C(F)(F)F.O=C(O)C(F)(F)F`, the “Percent Effect” value was -11.44%. As for `Cn1cc(CN2CC[C@H]3CO[C@H](CNc4ncccn4)[C@H]3C2)cn1.O=C(O)C(F)(F)F.O=C(O)C(F)(F)F`, the figure is -23.96%; as for `CC(C)C(NC(=O)c1ccccc1)C(=O)N1CCC2(CC1)OCCO2` (stereo not drawn), -14.78%. Consider `CCC(O)Cn1cc(C2=CCN(Cc3cc(O)nc(C)n3)CC2)cn1` (stereo not drawn), for which the “Percent Effect” value is listed as 5.407%. As to `Cc1cccc(-n2nnnc2C2(NCc3ccco3)CCCCC2)c1`, the “Percent Effect” value is 79.56%. As for `COc1cc(CNC(C)Cn2cccn2)cc(OC)c1OC.Cl` (stereo not drawn), the figure is -0.312%; as for `CN(C)c1ncc2c(n1)C1(CCN(Cc3ccccc3)C1)COC2.O=C(O)C(F)(F)F` (stereo not drawn), -5.323%; as for `CN1CC2(CCNCC2)CC1C(=O)NCCCNc1cccnc1` (stereo not drawn), 9.44%. As for `NC(=O)c1cnn2c1NCC(CNCC1(c3ccccc3)CCC1)C2` (stereo not drawn), the “Percent Effect” value turned out to be 92.2%.

For the molecule `CCn1ccnc1CN1CCCN(C(=O)Cc2ccc(C)cc2)CC1`, the “Percent Effect” value is given as 110.8%. In the case of `COc1cc(C2SCC(=O)Nc3ccsc32)cc(OC)c1OC` (stereo not drawn) it was -0.744%; in that of `Cc1cc(CN2C[C@@H]3COC[C@]3(c3nnc(C)o3)C2)no1`, 12.18%.

As to `CC1C(=O)Nc2cccnc2N1S(=O)(=O)c1ccc(C#N)c(Cl)c1` (stereo not drawn), the “Percent Effect” value is recorded as 12.36%. In the case of `CCN1CCN(C(=O)Cc2ccc(S(=O)(=O)C(F)F)cc2)CC1` it was -2.606%. As for `CN(C)C(=O)CN1C[C@@H]2CC[C@H](C1)N(C(=O)Cc1ccccc1Cl)C2`, the figure is -1.206%; as for `CCc1cc(N2CCC(NC3CN4CCC3CC4)CC2)nc(N(C)C)n1` (stereo not drawn), 2.929%; as for `O=C1O[C@@H]2CN(Cc3ccsc3)C[C@@H]2N1Cc1ccccn1`, -2.572%. As for `CN(CCc1ccccc1)Cc1nc2c(cnn2C)c(=O)[nH]1`, the figure is 101%; as for `CS(=O)(=O)Cc1nc(CN2CC=C(c3ccccc3)CC2)cs1`, 9.315%; as for `CCCN(CC)c1cc(C2CCNCC2)nc(C)n1`, 112.1%. As to `O=C(O)C(F)(F)F.O=C(O)C(F)(F)F.O=C(O)C(F)(F)F.c1cc(CN2CCCC23CCCN(Cc2ccoc2)C3)ccn1` (stereo not drawn), the “Percent Effect” value is given as 6.786%. In the case of `O=C1CO[C@@H]2CNC[C@H]2N1CC1CC1` it was -15.76%. In the case of `O=C(O)C(F)(F)F.c1ccc(NC[C@@H]2CCC[C@@H]3CN(Cc4cccnc4)C[C@@H]32)nc1` it was 90.18%. Consider `O=C(O)C(F)(F)F.c1cnc(NC[C@@H]2CCC[C@@H]3CN(Cc4csnn4)C[C@@H]32)nc1`, for which the “Percent Effect” value is recorded as 17.75%. As for `CNS(=O)(=O)CC(=O)NC(C)Cc1ccccc1Br` (stereo not drawn), the figure is -19.16%; as for `CN1CCN(C(=O)c2cn(Cc3ccccc3)c3ncccc23)CC1`, 129.1%. In the case of `Cc1cccc(CN2C(=O)C[C@H]3[C@@H]2CCN3Cc2nccs2)n1.O=C(O)C(F)(F)F.O=C(O)C(F)(F)F` it was 101.6%; in that of `CC(C)(C)c1cc(=O)[nH]c(C2(N)CCCCC2)n1.Cl`, -23.57%. In the case of `Cc1csc(CN2CCC[C@]3(C[C@H](Oc4ccccn4)CO3)C2)n1.O=C(O)C(F)(F)F.O=C(O)C(F)(F)F` it was -0.2968%; in that of `CCCN1CCC(c2nc3ccc(C)cn3n2)CC1.O=C(O)C(F)(F)F`, 104.2%; in that of `CCN1CCNC(=O)C12CCN(C(=O)c1ccccn1)CC2`, 120%. As for `CCCN1C[C@H]2CC[C@@H]1CN(C(=O)Cc1c(C)nc(CC)[nH]c1=O)C2`, the “Percent Effect” value is given as 6.983%. In the case of `Cc1ccc(CN2CC[C@H]3[C@H]2CC(=O)N3c2cccnc2)o1.O=C(O)C(F)(F)F.O=C(O)C(F)(F)F` it was 1.465%; in that of `O=C(O)C(F)(F)F.O=C(O)C(F)(F)F.O=C(O)C(F)(F)F.c1ccc(CO[C@@H]2CN(Cc3cccnc3)[C@@H]3COC[C@@H]32)nc1`, 110.7%. In the case of `Cn1cc(CN2C[C@@H]3CCC[C@@H](OCc4cccnc4)[C@@H]3C2)cn1` it was 52.17%; in that of `CCOCC(O)CN1CCN(C(=O)Cc2ccccc2Cl)CC1` (stereo not drawn), -8.97%. In the case of `CSc1nccc(N2CCN(C)C3(CCNC(=O)CC3)C2)n1` (stereo not drawn) it was -8.805%; in that of `O=C(NCC1CC[C@@]2(CNCCOC2)O1)c1cccnc1` (stereo partly drawn), -3.368%.

On to `O=C(Nc1ccccc1)[C@H]1CN2CC[C@H]1C[C@@H]2Cn1cc(CCO)nn1`, for which the “Percent Effect” value is recorded as -5.907%. In the case of `Cn1nc(-c2ccccc2)cc1[C@H]1CN2CC[C@H]1C[C@@H]2CNS(C)(=O)=O` it was 1.19%; in that of `c1cncc(NCCNC2CCCNC2)c1` (stereo not drawn), 1.696%. As for `CC(C)c1cc(C(=O)N2CCN(C)[C@@H]3CS(=O)(=O)C[C@@H]32)no1`, the figure is -18.46%; as for `Cc1ccccc1C1(CN)CCOCC1`, 1.37%; as for `CC(C)(C)CC(=O)N1C[C@H]2CCN[C@H]2C1`, 123.1%. Consider `Cn1ccnc1CN1CC[C@H]2CO[C@H](CNc3ncccn3)[C@H]2C1.O=C(O)C(F)(F)F.O=C(O)C(F)(F)F.O=C(O)C(F)(F)F`, for which the “Percent Effect” value turned out to be 100.8%.

`Cc1ccc(N2C[C@@H]3CN(Cc4ccsc4)CCO[C@@H]3C2)nn1.O=C(O)C(F)(F)F.O=C(O)C(F)(F)F`: the “Percent Effect” value is reported as -3.128%. On to `CCn1cc(CN2CCCN(C(=O)Cc3ccc(C)nc3)CC2)cn1`, for which the “Percent Effect” value worked out at 6.063%. In the case of `C[C@@H]1CN(Cc2cccnc2)C[C@]1(C)O` it was 104.9%; in that of `O=C1NCCC12CN(CC1CC1)CC21CCNCC1` (stereo not drawn), -8.947%. As for `Cc1ccc(N2CC[C@@H]3[C@@H]2CCN3Cc2ccsc2)nn1.O=C(O)C(F)(F)F.O=C(O)C(F)(F)F`, the figure is 101.6%.
